According to PubChem BioAssay:
Active and inactive are the calls of the source.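 The calls were made as follows, unless noted: active = mean inhibition above 46.68%, the untreated control wells mean plus 3 SD; inactive = the rest.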

What was measured:
[1] = molecular target: Nuclear receptor coactivator 3 (Homo sapiens) (UniProt Q9Y6Q9); experiment: NCOA3 GAL4-fusion reporter inhibition – cell-based, luminescence, quadruplicate, confirmation (AID 588792;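 active = mean inhibition over 43.08%, the solvent-only control mean plus 3 SD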;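 also: 0% = DMSO treated cells and 100% = gossypol at 36 µM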); details: HEK293 GAL4-SRC3 luciferase reporter, at 3.6 µM, hits give high values
Nuclear receptor coactivator 3 (Homo sapiens), sequence (Q9Y6Q9 whole entry, looked up, the tested form may be a part): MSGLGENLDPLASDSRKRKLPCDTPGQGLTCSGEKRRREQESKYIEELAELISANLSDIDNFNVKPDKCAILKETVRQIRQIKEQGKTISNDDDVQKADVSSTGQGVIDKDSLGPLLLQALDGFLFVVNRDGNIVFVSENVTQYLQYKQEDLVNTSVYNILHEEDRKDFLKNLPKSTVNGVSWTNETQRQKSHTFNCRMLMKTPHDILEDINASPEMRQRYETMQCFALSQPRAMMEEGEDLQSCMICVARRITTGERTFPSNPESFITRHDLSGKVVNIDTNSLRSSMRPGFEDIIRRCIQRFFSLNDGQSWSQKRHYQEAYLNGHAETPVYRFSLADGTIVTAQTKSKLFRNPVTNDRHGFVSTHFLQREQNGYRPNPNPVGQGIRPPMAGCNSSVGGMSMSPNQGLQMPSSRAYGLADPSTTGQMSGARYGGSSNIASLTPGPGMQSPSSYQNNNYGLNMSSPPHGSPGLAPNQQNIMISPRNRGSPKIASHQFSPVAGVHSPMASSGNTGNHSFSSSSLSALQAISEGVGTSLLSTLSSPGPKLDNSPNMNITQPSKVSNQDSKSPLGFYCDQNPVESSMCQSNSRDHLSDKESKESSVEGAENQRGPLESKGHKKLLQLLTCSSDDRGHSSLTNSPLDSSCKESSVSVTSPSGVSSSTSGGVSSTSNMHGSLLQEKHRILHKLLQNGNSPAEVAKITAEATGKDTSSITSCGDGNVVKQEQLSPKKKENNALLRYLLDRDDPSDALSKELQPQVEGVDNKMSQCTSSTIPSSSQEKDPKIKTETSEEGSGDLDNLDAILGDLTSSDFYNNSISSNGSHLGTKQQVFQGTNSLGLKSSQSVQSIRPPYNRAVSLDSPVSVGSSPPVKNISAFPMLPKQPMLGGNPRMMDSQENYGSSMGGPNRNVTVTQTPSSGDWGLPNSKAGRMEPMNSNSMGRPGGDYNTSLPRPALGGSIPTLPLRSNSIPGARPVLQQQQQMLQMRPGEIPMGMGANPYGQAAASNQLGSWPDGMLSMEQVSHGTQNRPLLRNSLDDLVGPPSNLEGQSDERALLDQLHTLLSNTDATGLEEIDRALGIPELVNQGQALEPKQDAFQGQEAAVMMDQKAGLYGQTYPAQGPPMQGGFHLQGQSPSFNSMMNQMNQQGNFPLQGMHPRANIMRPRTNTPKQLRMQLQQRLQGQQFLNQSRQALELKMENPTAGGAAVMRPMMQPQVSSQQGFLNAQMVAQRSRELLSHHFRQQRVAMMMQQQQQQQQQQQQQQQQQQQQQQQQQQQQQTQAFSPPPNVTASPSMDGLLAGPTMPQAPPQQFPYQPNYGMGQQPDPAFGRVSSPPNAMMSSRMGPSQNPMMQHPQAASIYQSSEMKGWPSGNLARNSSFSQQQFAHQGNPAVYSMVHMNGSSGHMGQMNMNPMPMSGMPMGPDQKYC

[2] = tested on: transactivating tegument protein VP16 (Human herpesvirus 1), Gal4-VP16 luciferase reporter; experiment: repression of VP16-driven luciferase reporter – cell-based, luminescence, high throughput, counter-screen for SRC3 inhibitor project (AID 588794; in the data active = inhibition above about 30%); details: mammalian cells, at 3.6 µM, hits give high values
[3] = molecular target: Nuclear receptor coactivator 1 (Homo sapiens) (UniProt Q15788); experiment: NCOA1 GAL4-fusion reporter inhibition – cell-based, luminescence, quadruplicate, confirmation (AID 588820); details: HEK293 GAL4-SRC1 luciferase reporter, at 3.6 µM, hits give high values;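 also: 0% = DMSO wells and 100% = gossypol 36 µM treated wells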
Nuclear receptor coactivator 1 (Homo sapiens), sequence (Q15788 whole entry, looked up, the tested form may be a part): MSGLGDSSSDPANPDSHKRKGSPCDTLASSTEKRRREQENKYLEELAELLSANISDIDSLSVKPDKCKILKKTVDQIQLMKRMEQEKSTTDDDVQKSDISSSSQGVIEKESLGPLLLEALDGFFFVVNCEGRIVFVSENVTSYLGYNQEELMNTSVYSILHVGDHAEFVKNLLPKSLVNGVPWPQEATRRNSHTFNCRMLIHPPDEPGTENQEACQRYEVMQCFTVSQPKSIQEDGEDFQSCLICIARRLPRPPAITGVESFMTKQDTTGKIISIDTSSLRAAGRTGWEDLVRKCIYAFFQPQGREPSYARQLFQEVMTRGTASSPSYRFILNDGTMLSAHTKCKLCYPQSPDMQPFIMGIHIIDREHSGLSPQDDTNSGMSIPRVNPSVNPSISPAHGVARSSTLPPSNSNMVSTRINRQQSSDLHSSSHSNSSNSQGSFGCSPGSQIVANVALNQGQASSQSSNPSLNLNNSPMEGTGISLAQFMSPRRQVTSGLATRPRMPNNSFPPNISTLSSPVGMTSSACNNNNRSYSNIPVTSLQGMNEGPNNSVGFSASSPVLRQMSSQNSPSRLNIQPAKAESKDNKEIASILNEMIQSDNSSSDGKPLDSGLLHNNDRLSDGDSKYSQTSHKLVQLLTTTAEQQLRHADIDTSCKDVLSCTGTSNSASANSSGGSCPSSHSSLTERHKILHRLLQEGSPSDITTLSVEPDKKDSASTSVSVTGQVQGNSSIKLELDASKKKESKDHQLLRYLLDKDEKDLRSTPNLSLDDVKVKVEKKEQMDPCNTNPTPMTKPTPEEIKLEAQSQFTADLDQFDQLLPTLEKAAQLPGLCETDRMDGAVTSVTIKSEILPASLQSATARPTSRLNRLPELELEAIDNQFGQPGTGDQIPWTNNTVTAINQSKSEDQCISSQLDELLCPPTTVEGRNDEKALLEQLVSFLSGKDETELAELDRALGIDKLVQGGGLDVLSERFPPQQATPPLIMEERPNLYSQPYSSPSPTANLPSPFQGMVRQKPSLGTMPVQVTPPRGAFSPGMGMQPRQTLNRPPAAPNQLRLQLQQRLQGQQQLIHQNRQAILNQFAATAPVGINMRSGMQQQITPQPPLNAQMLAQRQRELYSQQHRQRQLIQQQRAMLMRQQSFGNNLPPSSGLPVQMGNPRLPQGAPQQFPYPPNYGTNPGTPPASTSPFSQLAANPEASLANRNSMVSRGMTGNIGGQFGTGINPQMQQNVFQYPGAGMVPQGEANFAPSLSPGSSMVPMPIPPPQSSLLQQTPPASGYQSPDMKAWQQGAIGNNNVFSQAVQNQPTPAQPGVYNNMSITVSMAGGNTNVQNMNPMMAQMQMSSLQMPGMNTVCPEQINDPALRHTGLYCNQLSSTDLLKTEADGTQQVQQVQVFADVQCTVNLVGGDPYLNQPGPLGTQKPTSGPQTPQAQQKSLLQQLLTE

[4] = repression of VP16-driven luciferase reporter – cell-based, luminescence, high throughput, counter-screen for SRC1 inhibitor project (AID 588824; in the data active = inhibition above about 25%); details: cell-based VP16 transactivation luciferase luminescence; at 3.6 µM; hits give high values

SMILES	inhibition [1]	inhibition [2]	inhibition [3]	inhibition [4]
COc1cccc2c1C(=N)c1c(O)c3c(c(O)c1C2=O)CC(O)(C(C)=O)CC3OC1CC(N)C(O)C(C)O1 (stereo unspecified)	41.9% (inactive)	-33.3% (inactive)	26.9% (inactive)	-29.4% (inactive)
COc1cccc(CNc2ncnc3ccc(-c4c(C)noc4C)cc23)c1	36.6% (inactive)	1.06% (inactive)	19.3% (inactive)	-7.49% (inactive)
CC(C)(C)S(=O)N1Cc2cc(C(=O)NCC(F)(F)F)nc(-c3cccc(-c4cccc(F)c4)c3)c2[C@@H]1CCO (stereo partly specified)	10.3% (inactive)	2.05% (inactive)	-14.2% (inactive)	-2.6% (inactive)
Nc1ccc(-c2cnc(N)c(C(=O)c3cccnc3)n2)cn1	85.8% (active)	55.7% (active)	74.3% (active)	56% (active)
CCCS(=O)(=O)Nc1ccc(Nc2c3ccccc3nc3ccccc23)c(OC)c1	64.2% (active)	17.1% (inactive)	56.8% (active)	2.6% (inactive)
Cc1ccc(NC(=O)CCC(=O)N/N=C/c2ccc(O)cc2O)cc1	7.69% (inactive)	7.07% (inactive)	20.4% (inactive)	15.4% (inactive)
Fc1ccc(CSc2nnc(-c3ccncc3)o2)cc1	53.9% (active)	22.7% (inactive)	29.9% (inactive)	19.3% (inactive)
COc1cc(OC)c2nc(C)c3c(c2c1)N(c1ccc(O)cc1)CC3	5.19% (inactive)	37.7% (active)	12.8% (inactive)	30.1% (active)
O=C(NC1CCCN(Cc2ccccc2F)C1)c1cccc(N2CCCC2=O)c1 (stereo unspecified)	3.31% (inactive)	-7.69% (inactive)	-4.75% (inactive)	-1.08% (inactive)
COc1ccc(Cl)cc1Nc1nc(-c2sc(NC(=O)C(C)(C)C)nc2C)cs1	15.2% (inactive)	35.9% (active)	14.5% (inactive)	39.8% (active)
Cc1nc(N)nc(N)c1-c1ccc(Cl)c(Cl)c1	58.5% (active)	24.5% (inactive)	54.2% (active)	33.6% (active)
Cc1ccc2nc(NNC(=O)c3ccc(S(=O)(=O)N4CCc5ccccc5C4)cc3)sc2c1	41.8% (inactive)	46.4% (active)	45% (inactive)	50% (active)
CCC(=O)Oc1c(C(=O)CC)cc2c(C)cc(=O)oc2c1C	15.1% (inactive)	17.6% (inactive)	25.6% (inactive)	15.6% (inactive)
O=[N+]([O-])c1ccc(O)c(/C=N/Nc2ccc(Cl)nn2)c1	87.2% (active)	83.6% (active)	73.1% (active)	82.2% (active)
CN=C1S/C(=C\c2cc(C)n(-c3ccccc3F)c2C)C(=O)N1C	-15.3% (inactive)	-38.2% (inactive)	-105% (inactive)	-68% (inactive)
CCN(CC)c1ccc(/C=N/NC(=O)CNC(=O)C2COc3ccccc3O2)c(O)c1 (stereo unspecified)	24.4% (inactive)	17.7% (inactive)	8.85% (inactive)	18.9% (inactive)
N=c1c2c(-c3ccccc3)c(-c3ccccc3)n(Cc3ccco3)c2ncn1CCCO	26.8% (inactive)	52.6% (active)	36.9% (inactive)	51.3% (active)
CCOC(=O)c1cc2sccc2n1CC(=O)N1CCc2ccccc21	43.4% (active)	29.2% (inactive)	31.8% (inactive)	31.3% (active)
NC(=S)NN=Cc1nccc2c(N)cccc12	72.3% (active)	17.2% (inactive)	47.8% (active)	8.49% (inactive)
